We go through 28 sequences from the supplement of paper PMC12645437, “Orthogonal IMiD-Degron Pairs Induce Selective Protein Degradation in Cells” (ACS Chemical Biology, 2025).

For the experiment, the target named is T1, CRBN, Q96SW2.
T1 chain: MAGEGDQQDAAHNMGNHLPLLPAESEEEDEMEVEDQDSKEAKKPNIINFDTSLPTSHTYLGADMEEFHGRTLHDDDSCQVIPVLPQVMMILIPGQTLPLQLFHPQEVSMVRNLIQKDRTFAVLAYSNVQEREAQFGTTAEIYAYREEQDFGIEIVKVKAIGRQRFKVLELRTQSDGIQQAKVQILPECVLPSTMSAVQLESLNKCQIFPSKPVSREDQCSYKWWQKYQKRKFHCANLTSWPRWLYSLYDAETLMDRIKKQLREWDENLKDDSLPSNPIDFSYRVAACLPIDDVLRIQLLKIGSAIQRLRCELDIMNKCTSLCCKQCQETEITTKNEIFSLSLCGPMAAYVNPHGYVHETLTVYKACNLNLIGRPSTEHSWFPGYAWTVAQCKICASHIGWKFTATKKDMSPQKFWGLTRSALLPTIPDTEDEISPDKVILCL
Kind of experiment: log2 fold change of degron read counts, EGFP-low vs EGFP+ sorted cells (limma voom), compound-induced degradation; higher = more compound-induced degradation of the degron-EGFP fusion; degrons are variants of IKZF1/3 zinc finger 2; compound dose not given here. The following applies: Jurkat, 18 h.

The mark [1] stands for this setting: compound: compound 19 (5-tert-butyl-thalidomide).
[2] abbreviates: compound: compound 22 (5-morpholino-thalidomide).
Setting [3] is: compound: compound 33 (diphenyl IMiD analogue).

In all, about 8,300 sequences were measured (“log2 fold change of degron read counts, EGFP-low vs EGFP+ sorted cells (limma voom), compound-induced degradation”: median about -1.1, highest 2% from about 3.2 on). The full list was thinned out, with the highest values kept by preference.
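Further: pooled lentiviral library of zinc finger degron-EGFP fusions in mCherry-positive Jurkat cells, FACS-sorted after compound exposure, with degron abundance counted by next-generation sequencing.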

Regarding FRCEVCGANFTQKGNLLRHIKL [46F_47R_49E_50V_52G_53A_54N_55F_67L_, Q9UKT9], the “log2 fold change of degron read counts” value under setting [1] is -1.19, the “log2 fold change of degron read counts” value under setting [2] is -1.18, the “log2 fold change of degron read counts” value under setting [3] stood at 1.07 and the “log2 fold change of degron read counts” value (compound: thalidomide) was 0.852.
Turning to FHCPVCGADFTQKGNLLRHIKL [46F_47H_49P_50V_52G_53A_54D_55F_67L_, Q9UKT9], the “log2 fold change of degron read counts” value is, setting by setting: under setting [1], -0.685; under setting [2], -1.25; under setting [3], 0.492; (compound: thalidomide) -1.46.
With FVCPICGRNFTQKGNLLRHIKL [46F_47V_49P_50I_52G_53R_54N_55F_67L_, Q9UKT9], the “log2 fold change of degron read counts” value by setting is: under setting [1], -1.5; under setting [2], 0.0165; under setting [3], -0.308; (compound: thalidomide) 1.47.
Take FDCNICGAGFTQKGNLLRHIKL [46F_47D_49N_50I_52G_53A_54G_55F_67L_, Q9UKT9]: the “log2 fold change of degron read counts” value was -0.56 under setting [1], -1.59 under setting [2], -0.734 under setting [3] and -0.131 (compound: thalidomide).
With FGCNQCGRQFTQKGNLLRHIKL [46F_47G_49N_50Q_52G_53R_54Q_55F_67L_, Q9UKT9], the “log2 fold change of degron read counts” value under setting [1] was -1.78, the “log2 fold change of degron read counts” value under setting [2] was -3.61, the “log2 fold change of degron read counts” value under setting [3] was -1.87 and the “log2 fold change of degron read counts” value (compound: thalidomide) was -1.99.
For FECNQCGAQFTQKGNLLRHIKL [46F_47E_49N_50Q_52G_53A_54Q_55F_67L_, Q9UKT9], in that order: -3.22, -3.17, -2.23 and -1.78.
For FHCEVCGAVFTQKGNLLRHIKL [46F_47H_49E_50V_52G_53A_54V_55F_67L_, Q9UKT9], in that order: 0.991, 1.24, 1.22 and -0.292.
FLCEVCGAVFTQKGNLLRHIKL [46F_47L_49E_50V_52G_53A_54V_55F_67L_, Q9UKT9]: the “log2 fold change of degron read counts” value is, setting by setting: under setting [1], -1.19; under setting [2], -1.32; under setting [3], 0.896; (compound: thalidomide) 1.47.
For FVCEVCGAVFTQKGNLLRHIKL [46F_47V_49E_50V_52G_53A_54V_55F_67L_, Q9UKT9], in that order: -0.567, 1.18, 2.1 and 2.01.
For FKCEVCGAVFTQKGNLLRHIKL [46F_47K_49E_50V_52G_53A_54V_55F_67L_, Q9UKT9], in that order: -2.3, -3.46, -2.84 and -1.47.
For FQCEVCGAVFTQKGNLLRHIKL [46F_47Q_49E_50V_52G_53A_54V_55F_67L_, Q9UKT9], in that order: -0.43, 2.76, 2.39 and 3.71.
On to FTCEVCGAVFTQKGNLLRHIKL [46F_47T_49E_50V_52G_53A_54V_55F_67L_, Q9UKT9], for which the “log2 fold change of degron read counts” value under setting [1] was -0.209, the “log2 fold change of degron read counts” value under setting [2] worked out at 1.43, the “log2 fold change of degron read counts” value under setting [3] worked out at 1.81 and the “log2 fold change of degron read counts” value (compound: thalidomide) was found to be 2.36.
For FFCEVCGAVFTQKGNLLRHIKL [46F_47F_49E_50V_52G_53A_54V_55F_67L_, Q9UKT9], in that order: 2.87, 3.44, 1.92 and 1.04.
With FSCEVCGAVFTQKGNLLRHIKL [46F_47S_49E_50V_52G_53A_54V_55F_67L_, Q9UKT9], the “log2 fold change of degron read counts” value amounted to 2.19 under setting [1], 1.99 under setting [2], 2.31 under setting [3] and 0.741 (compound: thalidomide).
For FWCEVCGAVFTQKGNLLRHIKL [46F_47W_49E_50V_52G_53A_54V_55F_67L_, Q9UKT9], in that order: 2.83, 3.43, 2.51 and 0.594.
For FDCEVCGAVFTQKGNLLRHIKL [46F_47D_49E_50V_52G_53A_54V_55F_67L_, Q9UKT9], in that order: -0.0916, -0.965, 0.432 and 0.0687.
For FACEVCGAVFTQKGNLLRHIKL [46F_47A_49E_50V_52G_53A_54V_55F_67L_, Q9UKT9], in that order: 3.24, 2.04, 1.3 and 0.155.
Turning to FCCEVCGAVFTQKGNLLRHIKL [46F_47C_49E_50V_52G_53A_54V_55F_67L_, Q9UKT9], the “log2 fold change of degron read counts” value was found to be 1.18 under setting [1], 1.8 under setting [2], 2.68 under setting [3] and 1.79 (compound: thalidomide).
For FRCSVCGHRFTQKGNLLRHIKL [46F_47R_49S_50V_52G_53H_54R_55F_67L_, Q9UKT9], in that order: -2.02, -2.85, -2.44 and -2.23.
For FYCNQCGHGFTQKGNLLRHIKL [46F_47Y_49N_50Q_52G_53H_54G_55F_67L_, Q9UKT9], the “log2 fold change of degron read counts” value was -2.38 under setting [1], -2.88 under setting [2], -2.5 under setting [3] and -2.33 (compound: thalidomide).
As for FNCDVCGAIFTQKGNLLRHIKL [46F_47N_49D_50V_52G_53A_54I_55F_67L_, Q9UKT9], the “log2 fold change of degron read counts” value reads like this: under setting [1], -1.74; under setting [2], -3.02; under setting [3], -1.86; (compound: thalidomide) -2.46.
For FWCEQCGAKFTQKGNLLRHIKL [46F_47W_49E_50Q_52G_53A_54K_55F_67L_, Q9UKT9], in that order: 2.4, 1.97, -0.464 and -0.551.
With LMCNQCGFMCTQKGNLLRHIKL [46L_47M_49N_50Q_52G_53F_54M_55C_67L_, Q9UKT9], the “log2 fold change of degron read counts” value by setting is: under setting [1], -1.58; under setting [2], -1.89; under setting [3], -0.98; (compound: thalidomide) -1.42.
For FSCDVCGATFTQKGNLLRHIKL [46F_47S_49D_50V_52G_53A_54T_55F_67L_, Q9UKT9], in that order: 0.618, 0.269, 0.317 and -0.694.
For FDCEICGHGFTQKGNLLRHIKL [46F_47D_49E_50I_52G_53H_54G_55F_67L_, Q9UKT9], in that order: -3.03, -3.17, -3 and -2.57.
Take FSCEICGHVFTQKGNLLRHIKL [46F_47S_49E_50I_52G_53H_54V_55F_67L_, Q9UKT9]: the “log2 fold change of degron read counts” value is, setting by setting: under setting [1], -2.99; under setting [2], -2.93; under setting [3], -2.63; (compound: thalidomide) -2.67.
For FYCDQCGAIFTQKGNLLRHIKL [46F_47Y_49D_50Q_52G_53A_54I_55F_67L_, Q9UKT9], in that order: -1.03, -1.1, -1.87 and -2.56.
Regarding FFCPICGAGFTQKGNLLRHIKL [46F_47F_49P_50I_52G_53A_54G_55F_67L_, Q9UKT9], the “log2 fold change of degron read counts” value runs as follows: under setting [1], 3.02; under setting [2], 2.16; under setting [3], 1.63; (compound: thalidomide) 0.485.
